Compound activity (PubChem)
TDP-43 yeast inh: qHTS of TDP-43 Inhibitors; TDP-43 expressing yeast growth rescue, BacTiter-Glo, 24 h; Potency, µM (highest dose often 46.1 µM), usual class: activators; 410,000 compounds, 1.8% hits; AID 652104, 2013; further: nearly all actives have a fitted effect of over 50% in size
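Cell-based yeast growth screen: TDP-43 expression induced in galactose, inoculum OD600=0.02 after raffinose pregrowth to mid-log. Read-out BacTiter-Glo luminescence at 24 hr, 30 deg C; inhibition of toxicity seen as signal increase.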
aSyn rescue: qHTS of alpha-syn Inhibitors | 370,000 compounds, 0.14% hits | Potency, µM (titrated, usually from 46.1 µM), most hits filed as activators | AID 652106, 2013 | Yeast expressing alpha-synuclein, growth rescue, BacTiter-Glo, 24 h; further: nearly all actives have a fitted effect of over 65% in size
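Rescue of yeast growth: cells expressing toxic alpha-synuclein, induced in galactose at OD600 0.02, incubated with compound 24 h at 30 C. ATP luminescence quantified growth; inhibitors of toxicity appear as activators.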
FUS yeast rescue: qHTS for Suppressors of FUS Proteinopathy: Primary screen using FUS-linked yeast assay. S. cerevisiae FUS-expressing, growth rescue, OD600, 24 h. Potency, µM (highest dose often 76.6 µM), usual class: activators. AID 1347120, 2019. 390,000 compounds, 0.24% hits; further: nearly all actives have a fitted effect of over 55% in size
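Yeast FUS proteinopathy model; galactose-induced FUS (2%), starting OD 0.005. Cpds in dilution series, 24hr, 30C, 99% humidity. Abs 600 nm growth. Pos ctrl CP55940 (top 92uM final); neg ctrl DMSO.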
Mito fusion act: qHTS Assay for Small Molecule Inhibitors of Mitochondrial Division or Activators of Mitochondrial Fusion; S. cerevisiae fusion-defective mutant growth rescue, CellTiterGlo 48 h; Potency, µM (top dose mostly 46.1 µM), most hits filed as activators; 320,000 compounds, 0.23% hits; further: nearly all actives have a fitted effect of over 45% in size
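Read-out: ATP-based luminescence (CellTiterGlo, 10 min ambient) reporting growth of fusion-defective ts yeast after 48 hours at 37C on glycerol/ethanol YPEG medium in the presence of compound.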
Abeta rescue: qHTS for compounds that reverse cellular toxicity of Amyloid beta (A-beta) peptide in yeast: Primary Screen; Potency, µM (highest dose often 46.1 µM), actives largely listed as activators; AID 1347071, 2019; yeast expressing A-beta42, growth rescue, OD600, 48 h; response scale: 0% DMSO, 100% iron-clioquinol control; 410,000 compounds, 0.063% hits; further: nearly all actives have a fitted effect of over 55% in size
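Yeast A-beta toxicity model in growth medium with pinned compounds, 48 h at 30 C; growth read as absorbance at 600 nm. Normalized to FeCl3/clioquinol equimolar mix (positive) and DMSO (negative).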
Hits are given with their value; – = inactive; ? = inconclusive; · = not tested or not shown; [ ] = dose if it differs, or a comment. The list is not random: actives were taken first. Their share in the collection is about 2.2%. The call rests on the fitted dose curve; in most records, active means well fitted curve in the direction sought with a large enough effect; inconclusive means small, poorly fitted or top-dose-only effect, or another doubt; inactive means no such curve, though single readings can be large; an effect the other way counts as inactive or inconclusive.

SMILES	TDP-43 yeast inh	aSyn rescue	FUS yeast rescue	Mito fusion act	Abeta rescue
O=C(CSC1=NNC(c2ccccn2)S1)Nc1ccc(C(F)(F)F)cc1 (configuration not stated)	–	7.9µM	–	–	?
COc1cc(NC(=O)c2csc(N)n2)cc(C(=O)Nc2cccc(C(F)(F)F)c2)c1	31.6µM	–	?	–	–
O=C(/C=C/c1ccccc1Cl)c1ccc[nH]1	–	–	·	14µM	–
CCOC(=O)C1CCN(C2=NC(=O)/C(=C/c3ccc(Cl)cc3)S2)CC1	20µM	–	–	–	–
COc1ccc(-c2cc3nccc(-c4cc(Cl)c(C)cc4O)n3n2)cc1	–	·	–	·	–
Cc1ccc(C(=O)Nc2ncccc2O)o1	–	–	–	–	–
O=C1CC(c2cc(F)ccc2F)c2cc3c(cc2N1)CCC3 (configuration not stated)	–	?	–	7.1µM	–
Cc1nc(CS(=O)(=O)c2ccccc2)cc(Sc2ccc(Cl)cc2Cl)n1	13µM	–	–	?	–
Fc1ccc(CNc2nc3ccc(Cl)cc3n3nnnc23)cc1	–	·	–	·	–
CC1CN(C(=O)c2ccccc2OCc2ccc(Cl)cc2Cl)CC(C)O1 (configuration not stated)	28µM	–	–	–	–
CC1CCN(C(=O)CSCC(=O)Nc2nc(-c3cccs3)cs2)CC1	35µM	–	?	–	–
CC(C(=O)Nc1ccccc1C(F)(F)F)n1nc(-c2ccccc2)c2c(c1=O)CCCC2 (configuration not stated)	35µM	·	–	·	–
CCCCNC(=O)C(CC)n1c(SCc2cccc(F)c2)nc2ccncc21 (configuration not stated)	·	–	·	·	·
CC(C)Sc1nc(N)nc(-c2cccs2)c1C#N	18µM	–	–	?	–[9.22 µM]
S=C(N/N=C/c1ccccc1)N1CCOCC1	22.4µM	–	·	–	?
CC1CCN(c2nc(Cl)nc(Nc3ccc([N+](=O)[O-])cc3)n2)CC1	20µM	–	·	?	–
CN(C(=O)c1ccc(NC(=O)Cc2cccc(NC(=O)C3CCCN(C(=O)C4CCCCC4)C3)c2)cc1)C1CCCC1 (configuration not stated)	–	–	28µM	–	–
COc1ccccc1C(C(=O)NCc1ccccc1)N(C(=O)c1csnn1)C1CC1 (configuration not stated)	–	–	–	–	–
COc1cccc(C(=O)Nc2ccccc2-c2nnc(-c3cccc(OC)c3)o2)c1	–	–	–	·	–
O=C1NC[C@H](CCCCN2CCN(CC3CCCCC3)C(=O)C2=O)N(CCC2CCCCC2)C1=O	–	–	–	·	–
COC(=O)c1cnn(-c2nc(OC)cc(OC)n2)c1C	–	–	·	–	–
Cc1noc2ncnc(N3CCN(c4ccccc4F)CC3)c12	22µM	?	–	·	–
O=C(COC(=O)c1n[nH]c(=O)c2ccccc12)Nc1cccc(S(=O)(=O)N2CCOCC2)c1	–	–	40µM	·	–
CCCN1CNc2c(c(=O)[nH]c(=S)n2CCc2ccccc2OC)C1	·	–	·	·	·
COc1ccccc1NC(=O)CSc1oc(-c2ccccc2)nc1S(=O)(=O)c1ccccc1	–	·	–	·	–
SMILES	TDP-43 yeast inh	aSyn rescue	FUS yeast rescue	Mito fusion act	Abeta rescue
CCCc1cnc(N2CCN(C(=O)c3ccccc3)CC2)nc1	11µM	–	–	–	–
COc1ccc(OC)c(NC(=O)c2ccc(Cl)cc2)c1	–	–	–	–	–
Fc1cccc(Cc2c(C3CCCCC3)nc3c4ccccc4ccn23)c1	–	–	–	·	–
Cc1ccc(CN(C#N)c2nc(C)cc(C)n2)cc1	35µM	–	–	–	–
O=C(O)c1ccccc1C(c1ccc(O)cc1)c1ccc(O)cc1	–	–	–	–	–
COC(=O)c1cn(CCOc2ccccc2OC)c2ccccc12	?	–	–	–	–
Oc1ccccc1/C=N/Nc1cccc2cccnc12	18µM	–	–	–	–
Fc1ccc2[nH]c(-c3cccs3)cc2c1	20µM	·	–	·	?
O=C(CSc1nccn1-c1cccc(Cl)c1)Nc1ccc2c(c1)OCCO2	?	–	–	–	–
O=C(CC(O)CCc1ccccc1)c1ccc(O)cc1 (configuration not stated)	10µM	–	–	·	?
